Common to all, as to assay: NCI-60 one-dose screen, 48 h (100 = growth as untreated, 0 = no growth, -100 = all killed)
What all share (details): 10 µM unless noted

The test system of experiment [1] is SR leukemia.
Experiment [2] deals with RPMI-8226 leukemia.
Experiment [3] deals with OVCAR-8 ovarian.
Experiment [4] has as its system OVCAR-5 ovarian.
Experiment [5] relates to OVCAR-4 ovarian.
Experiment [6] deals with SK-OV-3 ovarian.
Experiment [7] relates to IGROV1 ovarian.
The subject of experiment [8] is OVCAR-3 ovarian.
The subject of experiment [9] is HS 578T breast.
For experiment [10], the system named is NCI/ADR-RES ovarian.
In experiment [11] the test system is T-47D breast.
The subject of experiment [12] is BT-549 breast.
The subject of experiment [13] is MDA-MB-435 melanoma.
Experiment [14] has as its system SW-620 colon.
The subject of experiment [15] is MCF7 breast.
Experiment [16] deals with HCT-116 colon.
The test system of experiment [17] is HCC-2998 colon.
Experiment [18] relates to KM12 colon.

The panel holds about 83,000 compounds, 20% with a hit somewhere; the sample as a whole holds those more often.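 Negative percent growth values reflect cell death: -40 means 40% of the cells present at the start died, and -100 means all died.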 A number with no mark means an inactive call. Active and inactive are the calls of the source. Rule for the calls: active = growth percent below 10; inactive = the rest.

Turning to `C=C1C(=O)O[C@H]2[C@H]1CC/C(COC(=O)c1cc3cc(F)ccc3[nH]1)=C\CC[C@@]1(C)O[C@@H]21`, the growth in [1] was -5.71% (active); in experiment [2], -33.3% (active); in experiment [3] it was -42% (active); in [4], -74.2% (active); in experiment [5], -68.2% (active); in [6], 26.7%. Besides, the growth was -72.1% (active) in experiment [7]; -85.5% (active) in [8]; -14.2% (active) in experiment [9]; -20.2% (active) in [10]; -51.8% (active) in experiment [11]; -82.9% (active) in experiment [12]. The growth in experiment [13] was -82% (active); in experiment [14], -69.2% (active); in [15], -61.7% (active); in [16] it was -87.2% (active); in [17], -83.4% (active); in experiment [18] it was -48% (active).

As to `O=C(/C=C/c1ccccc1)Nc1ncc(Cc2ccccc2)s1`, the growth is 15.3% in experiment [1]; 20.2% in experiment [2]; 23.7% in experiment [3]; 18.5% in experiment [4]; 14.1% in experiment [5]; 15.4% in experiment [6]. In addition, the growth is 26.1% in [7]; -34.1% (active) in experiment [8]; 10.4% in [9]; 2.68% (active) in experiment [10]; 26.1% in experiment [11]; 42.9% in [12]. For the same compound, the growth was -40.9% (active) in experiment [13]; 24.6% in experiment [14]; 17.2% in experiment [15]; 11.6% in experiment [16]; 11.9% in experiment [17]; 6.06% (active) in experiment [18].

Consider `O=C1Nc2ccc(F)cc2/C1=N/c1nnc(Sc2ccccc2)s1`, for which the growth in experiment [1] was 61%; in experiment [2], 55.7%; in [3], 89.7%; in experiment [4], 113%; in experiment [5], 95%; in experiment [6], 97.1%. Further, the growth in [7] is 80.2%; in [8] it was 97.3%; in experiment [9], 94.4%; in experiment [10] it was 85.3%; in [11], 61.5%; in [12], 105%. Besides, the growth in experiment [13] was 99.7%; in experiment [14], 91.9%; in experiment [15], 22.2%; in [16], 99.3%; in [17] it was 104%; in experiment [18] it was 88%.

As to `O=c1oc2c(cnc3ccccc32)cc1-c1cccs1`, the growth is 103% in experiment [1]; 103% in experiment [2]; 100% in experiment [3]; 108% in [4]; 100% in experiment [5]; 106% in experiment [6]. In addition, the growth is 99.7% in experiment [7]; 119% in [8]; 99% in [9]; 104% in experiment [10]; 95.9% in [11]; 96.9% in [12]. Moreover, the growth is 103% in experiment [13]; 103% in experiment [14]; 98.1% in experiment [15]; 91.1% in experiment [16]; 117% in [17]; 105% in experiment [18].

In the case of `O=C1CCCc2nc3sc4c(=O)n(-c5ccccc5Cl)nnc4c3cc21`, the growth in experiment [1] is 87.8%; in experiment [2], 87.6%; in experiment [3] it was 92.2%; in experiment [4], 100%; in [5], 105%; in experiment [6], 107%. In addition, the growth is 99.9% in experiment [7]; 114% in experiment [8]; 99% in [9]; 103% in experiment [10]; 83.8% in [11]; 102% in [12]. Further, the growth in experiment [13] was 102%; in [14], 102%; in experiment [15] it was 90.4%; in experiment [16], 96%; in experiment [17] it was 118%; in [18], 107%.

For the compound `CCOc1ccc(/C=N\N=C\c2ccc(OCC)cc2)cc1`, the growth in experiment [1] was 64.3%; in experiment [2], 107%; in [3], 74.5%; in experiment [4], 76.9%; in [5], 94.1%; in experiment [6], 101%. The growth in [7] is 78.5%; in experiment [8], 114%; in [9], 106%; in experiment [10], 78.1%; in [11], 94.7%; in experiment [12] it was 87.7%. For the same compound, the growth in experiment [13] is 109%; in experiment [14], 52.8%; in [15], 67.5%; in experiment [16], 45.5%; in experiment [17], 98%; in experiment [18] it was 98.1%.

In the case of `CCN(CC)c1ccc(N2C(=O)/C(=C/c3cccs3)SC2=S)cc1`, the growth in experiment [1] was 95.4%; in [2] it was 97%; in experiment [3], 99.6%; in experiment [4], 95.4%; in experiment [5] it was 81.9%; in [6], 113%. Besides, the growth was 99.4% in experiment [7]; 101% in experiment [8]; 103% in experiment [9]; 96.6% in [10]; 83% in experiment [11]; 102% in experiment [12]. Further, the growth is 95.4% in [13]; 103% in experiment [14]; 89.9% in [15]; 95.9% in [16]; 110% in [17]; 100% in experiment [18].

For `C=C1C(=O)O[C@H]2[C@H]1CC/C(COC(=O)NCc1ccc(Cn3c(=O)sn(-c4ccc(OC)cc4)c3=O)cc1)=C\CC[C@@]1(C)O[C@@H]21`, the growth in [1] is 27.3%; in [2] it was -3.82% (active); in experiment [3], 75.8%; in [4], 83.6%; in experiment [5], 35.7%; in experiment [6], 105%. Also, the growth in [7] is 46.7%; in experiment [8] it was -27.1% (active); in experiment [9], 90.7%; in [10] it was 95.8%; in [11], 18.5%; in experiment [12], 73.1%. For the same compound, the growth in [13] is 67.1%; in experiment [14], -59.8% (active); in experiment [15], 20.3%; in experiment [16] it was 5.31% (active); in experiment [17] it was 97.5%; in experiment [18] it was 95.3%.

(Values after PubChem BioAssay (NCI).)
